Bioassay records as filed in PubChem.
Only some compounds are listed: those with a hit (about 10% of all), similar ones and a draw of the others.
HP1b chromo inh: HTS for Inhibitors of HP1-beta Chromodomain Interactions with Methylated Histone Tails; AlphaScreen HP1-beta / biotin-H3K9me3 peptide binding; Potency, µM (series often up to 114 µM), inactives show top-dose activity change, negative = inhibition, actives largely listed as inhibitors; Chromobox protein homolog 1 (Homo sapiens), P83916; 390,000 compounds, 0.56% hits; further: nearly all actives have a fitted effect of over 70% in size
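HP1-beta protein (50 nM final) preincubated 30 min at room temperature with biotinylated H3(1-18)K9me3 peptide (50 nM) in PBS pH 7.4, 0.01% Tween-20, then compound added for 30 min. AlphaScreen streptavidin donor/nickel chelate acceptor beads (10 ug/mL final), 30 min dark, luminescence read.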
G9a inh: qHTS Assay for Inhibitors of Histone Lysine Methyltransferase G9a; Histone-lysine N-methyltransferase EHMT2 (Homo sapiens), Q96KQ7; G9a H3K9 monomethylation, AlphaScreen, 2 h; Potency, µM (titrated, usually from 102 µM), inactives show at the top dose activity, negative = inhibition, most hits filed as inhibitors; 350,000 compounds, 8.8% hits; further: on the % scale 0 is the no-effect control and ±100 the full control effect; nearly all actives have a fitted effect of over 75% in size
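AlphaScreen detection with an anti-monomethyl H3K9 antibody quantified product after a 2 h room-temperature reaction containing 500 nM biotinylated H3K9 peptide, 20 µM SAM and 20 nM enzyme, which had been preincubated 15 min with compound.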
GLS inhibitor: qHTS for Inhibitors of Glutaminase (GLS); GLS enzymatic activity, qHTS titration; 410,000 compounds, 0.21% hits; Potency, µM (highest dose often 45.5 µM), for the others: at the top dose activity change, negative = inhibition, usual class: inhibitors; further: on the % scale 0 is the no-effect control and ±100 the full control effect
Target sequence (O94925 whole entry, looked up): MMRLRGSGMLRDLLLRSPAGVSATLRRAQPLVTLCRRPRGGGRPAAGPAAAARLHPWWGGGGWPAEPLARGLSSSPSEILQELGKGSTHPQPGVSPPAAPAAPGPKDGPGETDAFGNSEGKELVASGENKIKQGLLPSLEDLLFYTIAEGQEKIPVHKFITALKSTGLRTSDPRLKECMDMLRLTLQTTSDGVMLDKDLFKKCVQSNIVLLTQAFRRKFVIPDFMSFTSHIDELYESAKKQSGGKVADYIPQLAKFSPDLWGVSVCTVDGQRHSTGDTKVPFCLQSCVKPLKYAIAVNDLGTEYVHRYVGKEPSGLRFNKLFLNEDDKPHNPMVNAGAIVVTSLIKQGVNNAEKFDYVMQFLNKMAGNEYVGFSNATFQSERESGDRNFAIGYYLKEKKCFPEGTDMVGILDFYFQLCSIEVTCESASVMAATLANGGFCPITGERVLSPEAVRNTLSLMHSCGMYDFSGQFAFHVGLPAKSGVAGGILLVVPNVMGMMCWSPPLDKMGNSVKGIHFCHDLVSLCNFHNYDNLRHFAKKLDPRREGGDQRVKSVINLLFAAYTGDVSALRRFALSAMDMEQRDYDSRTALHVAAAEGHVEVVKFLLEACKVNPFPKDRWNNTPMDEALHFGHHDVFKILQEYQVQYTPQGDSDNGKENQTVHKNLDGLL
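Glutamate formation by hKGA was monitored fluorometrically using coupled glutamate oxidase, HRP and Amplex Red. Substrate was added as 1 mM L-glutamine solution; incubation was 30 min at RT after an initial read.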
JMJD2A Tudor: qHTS Assay for Inhibitors of JMJD2A-Tudor Domain | 390,000 compounds, 4.4% hits | Potency, µM (series often up to 114 µM), for inactives: at the highest dose activity change, negative = inhibition, hits mostly inhibitors | AlphaScreen JMJD2A-Tudor / H3K4me3 peptide binding; further: on the % scale 0 is the no-effect control and ±100 the full control effect; nearly all actives have a fitted effect of over 50% in size
BAZ2B inh: qHTS Assay for Inhibitors of BAZ2B | Bromodomain adjacent to zinc finger domain protein 2B (Homo sapiens), Q9UIF8 | 360,000 compounds, 4.4% hits | Potency, µM (doses to about 114 µM), for inactives: at the highest dose activity change, negative = inhibition, most hits filed as inhibitors | AID 504333, 2011 | AlphaScreen BAZ2B-H3K14Ac peptide displacement; further: on the % scale 0 is the no-effect control and ±100 the full control effect; nearly all actives have a fitted effect of over 60% in size
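Compounds, titrated to a top concentration of 110 uM, were incubated 30 min at room temperature with preformed BAZ2B/acetyl-K14 H3 peptide complex (50 nM each). Proximity signal was measured by AlphaScreen after 20 min with beads.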
Starred values were filed as active, the others as inactive; ? = inconclusive; . = no result shown; ! = a repeat was not active; [ ] = another dose, or the depositor's remark. The call rests on the fitted dose curve; in most records, active means well fitted curve in the direction sought with a large enough effect; inconclusive means small, poorly fitted or top-dose-only effect, or another doubt; inactive means no such curve, though single readings can be large; an effect the other way counts as inactive or inconclusive. Potency means the concentration at half of the fitted maximal effect.

SMILES	HP1b chromo inh	G9a inh	GLS inhibitor	JMJD2A Tudor	BAZ2B inh
Cc1ccc(-n2nc(C(=O)N(C)c3ccccc3Cl)c3c4ccccc4n(C)c3c2=O)cc1	-2%	-27%[59 µM]	-6%	-28%	.
COc1ccc(CCNC(=O)CN2CCN(c3ccccc3Cl)CC2)cc1	13%	-49%[59 µM]	12%	-17%	-15%
Cn1c2c(c(=O)n(C)c1=O)C(c1ccccc1Cl)C(C#N)=C(N)O2 (stereo unspecified)	61%	25µM*	-2%	2%	-23%
COc1cccc(N2CCN(Cc3ccco3)CC2)c1	?	.	-15%	8.9µM*	?
O=c1[nH]c(=O)n2c(c1-c1ccccc1)OC(CBr)C2 (stereo unspecified)	.	.	1%	.	.
CCOCCCNC(=S)Nc1ccc(S(N)(=O)=O)cc1	33%	28µM*	6%	-3%	-24%
CC(C)(C)n1cnc2cc(NCc3ccccc3Cl)ccc21	?	16µM*	-10%	40µM*	32µM*
CC(=O)c1ccc2c(c1)N(Cc1ccccc1Cl)C(=O)C(C)S2 (stereo unspecified)	.	.	4%	.	.
CC(C)(C)N(CC#CCC(O)(c1ccccc1)c1ccccc1)CCO	-11%	8.9µM*	0%	22µM*	79µM*
CCc1n(CC(O)COCC2CC=CCC2)c2ccccc2[n+]1C (stereo unspecified)	-16%	50µM*	0%	?	-22%
Cc1cc(C)c(NC(=O)c2c(C)oc3c2C2=NCCN2C=N3)c(C)c1	21%	-14%[59 µM]	-22%	-25%	-10%
COc1ccc(OCCn2nnc3sc4c(c3c2=O)CCCC4)cc1	3%	-3%[59 µM]	-10%	79µM*	50µM*
Cc1ccc2cc(C)c3nnc(SCC(=O)c4cccs4)n3c2c1C	37%	35µM*	14%	?	-9%
CC(=O)c1c(C)[nH]c(C(=O)N2CCCC(C)C2)c1C (stereo unspecified)	18%	-2%	2%	11%	-13%
COc1ccc2c(c1)c1ncn(CCN3CCCC3)c(=O)c1n2C	25%	14%	26%	-13%	-4%
COc1ccc(Cc2nc3ccc(C(=O)NCc4cc(Br)ccc4OC)cc3o2)cc1	21%[57 µM]	3%[59 µM]	-12%	-8%	-9%
Cc1cccc(CC2SC(N)=NC2=O)c1 (stereo unspecified)	-8%	50µM*	-1%	-9%	1%
O=C(/C=C/c1cccc([N+](=O)[O-])c1)OCC(=O)N1CCCCC1	.	.	2%	.	.
Cc1nc2cc(C(F)(F)F)ccc2n1CCNc1nc(-c2ccc(F)cc2)cs1	3%	28µM*	7%	?	?
COc1ccc(NCc2ccc(OC)c(Cn3ccnc3)c2)c(OC)c1	?	11µM*	?	40µM*	50µM*
COc1ccc(CNc2ncnc3cc(Cl)ccc23)cc1OC	41%	9%	2%	0%[57.1 µM]	1%
Cc1cccc(C)c1Nc1c(-c2ccccn2)nc2c(C)cccn12	-18%	-38%[59 µM]	27%	10µM*	?
Cc1cccc(Cc2c(C)[nH]c(=O)c(C#N)c2C)c1	44%	9%	-1%	-4%	89µM*
CCc1ccccc1NC(=O)CN1CCN(CC(=O)Nc2ccc3c(c2)OC2(CCCCC2)O3)CC1	16%	.	0%	?	.
CN(Cc1ccccc1)C(=O)C1CCN(S(=O)(=O)c2cc([N+](=O)[O-])ccc2Cl)CC1	13%	?	2%	-26%	-7%
Cc1cnc(C(=O)O)cn1	.	?	2%	.	.
NS(=O)(=O)c1ccc(NC(=O)c2csnn2)cc1	?	22µM*	-10%	89µM*	-16%
CCCn1c(N2CCN(C(=O)Nc3ccccc3)CC2)nc2ccccc21	29%	10%	6%	-1%	2%
CC(=O)c1ccc(NC(=O)CN2CCOCC2)cc1	40%	-10%[59 µM]	-1%	-8%	-36%
